HPGD inh = qHTS Assay for Inhibitors of HPGD (15-Hydroxyprostaglandin Dehydrogenase) | 15-hydroxyprostaglandin dehydrogenase [NAD(+)] (Homo sapiens), P15428 | purified HPGD, NADH fluorescence kinetic, PGE2 substrate | Potency, µM, actives largely listed as inhibitors | actives 4.3% (n = 150,000)
Target sequence (P15428 whole entry, looked up): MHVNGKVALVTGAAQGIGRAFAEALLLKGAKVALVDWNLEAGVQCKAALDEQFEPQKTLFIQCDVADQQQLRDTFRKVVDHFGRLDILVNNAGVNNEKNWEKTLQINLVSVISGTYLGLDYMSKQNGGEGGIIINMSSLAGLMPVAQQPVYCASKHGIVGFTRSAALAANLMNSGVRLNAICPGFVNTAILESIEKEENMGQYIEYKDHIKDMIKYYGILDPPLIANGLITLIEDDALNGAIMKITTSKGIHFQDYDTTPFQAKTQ
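20 nM HPGD preincubated 15 min at room temperature with compound in 50 mM Tris-HCl pH 8, 0.01% Tween 20. Started with 1 mM NAD+ and 30 uM prostaglandin E2; NADH fluorescence (360/450 nm) read 5 times over 30-s intervals, last minus first.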
ALDH1A1 block = qHTS Assay for Inhibitors of Aldehyde Dehydrogenase 1 (ALDH1A1) | Aldehyde dehydrogenase 1A1 (Homo sapiens), P00352 | Purified ALDH1A1, NADH fluorescence, propionaldehyde substrate | Potency, µM (top dose mostly 75.3 µM), usual class: inhibitors | actives 7.3% (n = 220,000) | AID 1030, 2008
PNC inhibitor = High Content Assay for Compounds that inhibit the Assembly of the Perinucleolar Compartment; actives 3.1% (n = 140,000); PC3M PTB-GFP, PNC prevalence imaging, 16 h; active compounds read low; activity change (PNC), negative = inhibition, % at 10 µM; AID 2417, 2010;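 active = readout at or below -70, meaning at least 70% loss of cells showing the perinucleolar compartment, a nuclear body marking cancer cells; inconclusive = readout between -30 and a set limit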
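Read-out is percentage of cells bearing a perinucleolar compartment, from automated 20x imaging of fixed, Hoechst-stained PC3M PTB-GFP cells. Cells were seeded 4 h, then exposed 16 h to compound (23 nl of library stock) in duplicate plates.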
A number is an active result; – = inactive; ? = inconclusive; · = not tested or not shown; [ ] = another dose, or the depositor's remark. Compounds with a hit are over-represented: about 11% of the library has one in this group of screens. Unless noted, calls follow the shape of the dose curve; as a rule, active = well fitted inhibition curve with a large enough effect (not every such curve was filed as active); inconclusive = small, poorly fitted or top-dose-only effect, or another doubt; inactive = no such curve, though single readings can be large or run the other way.

SMILES	HPGD inh	ALDH1A1 block	PNC inhibitor
Cc1cccc(OCCNc2cc(N3CCN(C)CC3)ccc2[N+](=O)[O-])c1	–	–	–
CCC/C=C/C1C(=O)C2OC2C2(OCC(CC)(CC)CO2)C1CO (centres undefined)	·	–[13.5 µM]	·
Cc1cc[n+](-c2[nH]c(=O)sc2/C=N/N=C(\[O-])c2ccccc2)cc1	·	12.6µM	·
Cc1c(C(c2ccc(O)cc2)c2c(C)n(C)n(-c3ccccc3)c2=O)c(=O)n(-c2ccccc2)n1C	·	–	·
COc1ccc(/C=C/C(=O)c2cc(Br)ccc2O)cc1OC	·	–	·
CO[C@@H]1O[C@@H]2COC(c3ccccc3)O[C@@H]2[C@@H](OC)[C@@H]1O (some centres undefined)	–	–	–
O=C1CC(Sc2nnc(-c3ccccc3O)o2)C(=O)N1c1ccccc1 (centres undefined)	?	3.55µM	–
COc1ccc(NS(=O)(=O)c2cccc(-c3n[nH]c(=S)n3Cc3ccccc3)c2)cc1	·	0.447µM	·
COC(=O)c1cccc(COC(=O)c2cccnc2SC)c1	–	–	–
O=c1c(Cl)c(N2CCOCC2)cnn1-c1nc2ccccc2[nH]1	·	–	·
O=C(CN(CC1CCCO1)C(=O)CNS(=O)(=O)c1ccccc1)NCc1ccco1 (centres undefined)	·	–	·
Cc1ccc(C(=O)/C=C/C(=O)O)cc1	?	0.447µM	–
Cc1cccc(/C(N)=N/OC(=O)c2cccs2)c1	20µM	–	–
COC(=O)c1c(NC(=O)COC(=O)CNC(=O)c2ccco2)sc(C)c1C	–	?	–
Cc1cc(C=O)c(C)n1-c1cc(C(F)(F)F)ccc1N1CCOCC1	–	–	?
Cc1ccc(N2CCN(C(=S)Nc3ccccc3)CC2)cc1	·	–	·
CC1Cc2ccccc2N1C(=O)CO/N=C/c1ccc(OC(F)F)cc1 (centres undefined)	–	–	–
Cc1cc(S(=O)(=O)NCCN(C)C)c(C)s1	–	–	–
O=C(OC1Cc2c(O)cc(O)cc2OC1c1cc(O)c(O)c(O)c1-c1c(C2Oc3cc(O)cc(O)c3CC2OC(=O)c2cc(O)c(O)c(O)c2)cc(O)c(O)c1O)c1cc(O)c(O)c(O)c1 (centres undefined)	22µM	–	·
Clc1cccc(-c2ccc(C=Nc3ccc(N4CCOCC4)cc3)o2)c1	–	?	?
CCOC(=O)C1(CCc2ccccc2)CCN(C(=O)[C@@H]2C[C@@H](C)NC(=S)N2)CC1	·	–	·
Cc1ccc(S(=O)(=O)NCCCCCC(=O)Nc2ccccn2)cc1	–	22µM	–
CCC(C)(C)n1nnnc1C(c1cccs1)N1CCc2ccccc21 (centres undefined)	–	14µM	–
O=C(Cc1cccc2ccccc12)N1CCCc2ccccc21	–	–	–
CCCCC/C=C\C/C=C\C/C=C\C=C\C1CCCC(=O)O1 (centres undefined)	–	–	·
SMILES	HPGD inh	ALDH1A1 block	PNC inhibitor
COC(=O)c1sccc1NC(=S)N1CC(C)CC(C)C1 (centres undefined)	?	7.9µM	–
O=C(CCCCCN1C(=O)c2ccccc2C1=O)NCCc1nc2ccccc2[nH]1	–	11µM	–
N#C/C(=C\c1ccc(-c2ccc(S(=O)(=O)N3CCOCC3)cc2)o1)C(=O)NC1CC1	14.1µM	?	–
CS(=O)(=O)N1CCC(C(=O)NCc2ccc3c(c2)OCO3)CC1	·	–	·
O=C(OCC(=O)N1c2ccccc2Sc2ccccc21)C1CC(=O)N(Cc2ccco2)C1 (centres undefined)	–	35.5µM	–
O=C(CN1CCOCC1)Nc1scc(-c2ccccc2)c1C(=O)N1CCOCC1	–	–	–
CCc1cc2cc(C)c(C)cc2nc1SCC(=O)NNC(=O)c1ccco1	–	?	–
COc1cc([C@@H]2c3cc4c(cc3[C@@H](O[C@@H]3O[C@H]5CO[C@@H](C)O[C@@H]5[C@@H](O)[C@H]3O)[C@@H]3COC(=O)[C@@H]23)OCO4)cc(OC)c1O	–	–	·
COCCCNC(=O)c1ccc(N2CCOCC2)c(NS(=O)(=O)c2ccc(OC)cc2)c1	–	?	–
COc1ccc(OC)c(S(=O)(=O)Nc2ccc(Oc3ccccc3)cc2)c1	·	–	–
Cc1ccc(C(=O)OCC(=O)NCc2cccs2)cc1C	·	–	·
CC(C)(C)NC(=O)CN(Cc1cccs1)C(=O)c1csnn1	–	–	–
COc1ccc(NC(=O)COC(=O)Cc2c[nH]c3ccccc23)cc1OC	·	–	·
C1CCN(Cc2nnnn2C2CCCC2)CC1	–	–	–
COc1ccc(N2CCN(C(=O)C3CCC(Cn4c(=S)[nH]c5ccccc5c4=O)CC3)CC2)cc1 (centres undefined)	–	?	?
Nc1nc(SCC(=O)Nc2cc(C(F)(F)F)ccc2N2CCOCC2)n[nH]1	·	22µM	·

Source: PubChem (National Center for Advancing Translational Sciences (NCATS))
